Results on seven compounds are retold here after PubChem BioAssay (Tox21).

Test [1] is described as follows: qHTS assay to identify small molecule antagonists of the androgen receptor (AR) signaling pathway using the MDA cell line in the presence of 0.5 nM R1881 - cell viability counter screen (AID 1259242). Further: nearly all actives have a fitted effect of over 45% in size. Further: potency means the concentration at half of the fitted maximal effect. The gist of the method: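 MDA-kb2 cells (human breast carcinoma, stably carrying MMTV-luciferase reporter) were exposed to compounds with 0.5 nM R1881 (final) for 16 hr at 37C, 0% CO2; viability then read as live-cell protease fluorescence (CellTiter-Fluor, 30 min) in the same wells.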
For orientation: In qHTS, concentration-response curves come from the screen itself.

Test [2] addresses Estrogen receptor (Homo sapiens) (UniProt P03372). In words: qHTS assay to identify small molecule antagonists of the estrogen receptor alpha (ER-alpha) signaling pathway using the BG1 cell line in the presence of 0.1 nM 17-beta-estradiol (AID 1259244). Further: nearly all actives have a fitted effect of over 50% in size. Further: potency means the concentration at half of the fitted maximal effect. The gist of the method:
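VM7Luc4E2 cells (endogenous full-length ER-alpha, stable 4xERE-luciferase) were grown 5 days in phenol red-free medium with charcoal-stripped FBS, then exposed 22 h at 37C to compounds plus 0.1 nM (final) 17beta-estradiol; ONE-Glo luminescence read-out.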

Test [3] can be described thus: qHTS assay to identify small molecule HDAC inhibitors (AID 1259364). Further: nearly all actives have a fitted effect of over 45% in size. Further: potency means the concentration at half of the fitted maximal effect. The procedure, abridged:
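Wild-type HCT-116 cells were plated overnight, exposed to compounds for 2 h at 37 °C, then given HDAC-Glo class I/II luminogenic reagent for 30 min at room temperature before luminescence was read.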

Test [4] can be described thus: qHTS assay to identify small molecule HDAC inhibitors - cell viability counter screen (AID 1259365). Further: nearly all actives have a fitted effect of over 50% in size. Further: potency means the concentration at half of the fitted maximal effect. The gist of the method:
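Following a 2hr exposure of overnight-plated wild-type HCT-116 cells to DMSO-delivered compounds, CellTiter-Glo was added and luminescence recorded after 30min at room temperature.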

Test [5] can be described thus: qHTS assay to identify small molecule agonists of the sonic hedgehog signaling (Shh) pathway - cell viability counter screen (AID 1259366). Further: nearly all actives have a fitted effect of over 50% in size. Further: potency means the concentration at half of the fitted maximal effect. The procedure, abridged:
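After a 4hr attachment at 37C, NIH/3T3 cells bearing an integrated Gli1-driven luciferase reporter were dosed with compounds. Treatment lasted 24hr, with the final hour including CellTiter-Fluor for a fluorescence viability measurement.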

Test [6] in a line: qHTS assay to identify small molecule antagonists of the sonic hedgehog signaling (Shh) pathway - cell viability counter screen (AID 1259367). Further: nearly all actives have a fitted effect of over 55% in size. Further: potency means the concentration at half of the fitted maximal effect. The gist of the method: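 Cells: 3T3 Gli1-Luc, 2,000/well, 4 hr pre-incubation. Compounds in DMSO, then conditioned medium. Incubation 24 hr, 37C, 5% CO2. CellTiter-Fluor at 23 hr, 1 hr, fluorescence.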
Test [7] in a line: qHTS assay to identify small molecule agonists of the sonic hedgehog signaling (Shh) pathway (AID 1259368; calls by dose curve; further: series mostly up to about 92 µM; nearly all actives have a fitted effect of over 15% in size). The procedure, abridged: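 NIH/3T3-derived 3T3Gli1-Luc cells carrying a stably integrated Gli1 response element–firefly luciferase reporter were plated, left 4 hr at 37 C, then given compounds in DMSO for 24 hr. Luminescence was read 30 min after adding luciferase reagent.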

Test [8] deals with Estrogen receptor beta (Homo sapiens) (UniProt Q92731). The experiment in a line: qHTS assay to identify small molecule agonists of the estrogen receptor beta (ER-beta) signaling pathway (AID 1259377; active means well fitted activation curve with a large enough effect in the signal ratio in the repeat runs, not every such curve was filed as active; the % refers to the signal ratio). The procedure, abridged: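 In HEK293T cells bearing a UAS-beta-lactamase reporter under ER-beta control, DMSO-delivered compounds were incubated for 16 hr at 37C. Activity was detected as fluorescence 2 hours after LiveBLAzer B/G FRET substrate addition.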

Test [9] has the same target. In words: qHTS assay to identify small molecule antagonists of the estrogen receptor beta (ER-beta) signaling pathway (AID 1259378; active means well fitted inhibition curve with a large enough effect in the signal ratio in the repeat runs, not every such curve was filed as active; the % refers to the signal ratio; further: potency means the concentration at half of the fitted maximal effect). The procedure, abridged: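 Antagonist mode: compounds added to beta-lactamase reporter HEK293T ER-beta-UAS cells stimulated with E2 (1nM final), 16 hr at 37C. LiveBLAzer B/G FRET substrate, 2 hours room temperature, fluorescence read-out.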

Test [10] can be described thus: qHTS assay to identify small molecule agonists of the androgen receptor (AR) signaling pathway in the presence of an antagonist - cell viability counter screen (AID 1259379). Further: nearly all actives have a fitted effect of over 25% in size. Further: potency means the concentration at half of the fitted maximal effect. The gist of the method: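 MDA-kb2 human breast carcinoma cells (stable MMTV-luciferase, AR/GR responsive) were seeded 3,000 cells/well, pre-incubated 5 hr at 37C without CO2, then given 3.0uM nilutamide and compounds at 15 concentrations for 16 hr. Viability was read by CellTiter-Fluor fluorescence.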

Test [11] can be described thus: qHTS assay to identify small molecule agonists of the estrogen receptor beta (ER-beta) signaling pathway - cell viability counter screen (AID 1259380). Further: nearly all actives have a fitted effect of over 30% in size. Further: potency means the concentration at half of the fitted maximal effect. The procedure, abridged: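 ER-beta-UAS-bla HEK293T cells in medium with 2% charcoal-stripped FBS were preincubated 6 hr at 37C, dosed with compound in DMSO for 16 hr, then after the bla read, CellTiter-Glo was added for 30 min at room temperature; luminescence recorded.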

A short description of test [12]: qHTS assay to identify small molecule antagonists of the estrogen receptor beta (ER-beta) signaling pathway - cell viability counter screen (AID 1259382). Further: nearly all actives have a fitted effect of over 55% in size. Further: potency means the concentration at half of the fitted maximal effect. The procedure, abridged: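 ER-beta-UAS-bla HEK293T cells (2,000/well, 2% charcoal-stripped FBS) were pre-incubated 6 hr at 37C, then given compound plus 1nM final 17-beta-estradiol for 16 hr. Viability was read in the same wells by CellTiter-Glo luminescence after 30 min at room temperature.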

Test [13] deals with Estrogen receptor (Homo sapiens) (UniProt P03372). In words: qHTS assay to identify small molecule agonists of the estrogen receptor alpha (ER-alpha) signaling pathway in the presence of an antagonist (AID 1259383; calls by dose curve; further: top concentration of the series differs between compounds; nearly all actives have a fitted effect of over 15% in size). The gist of the method:
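VM7Luc4E2 cells (endogenous full-length ER-alpha, 4×ERE-luciferase) were precultured 5 days in phenol red-free medium with 10% charcoal-stripped FBS, given 10.0nM ICI-182,780 (final), then treated with compounds at 15 concentrations for 22hr at 37C; luminescence read with ONE-Glo.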

Test [14] in a line: qHTS assay to identify small molecule agonists or antagonists of the thyroid stimulating hormone receptor (TSHR) signaling pathway - wild type cell line counter screen (AID 1259384; calls by dose curve). The procedure, abridged:
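Counter screen in untransfected Hek293: compounds (15-point titration, triplicate) plus phosphodiesterase inhibitor Ro20-1724 added after 18 h plating; 30 min RT. Intracellular cAMP via competitive d2/cryptate immunoassay, 1 h incubation.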

Test [15] deals with Thyrotropin receptor (Homo sapiens) (UniProt P16473). The experiment in a line: qHTS assay to identify small molecule antagonists of the thyroid stimulating hormone receptor (TSHR) signaling pathway (AID 1259385; calls by dose curve; further: nearly all actives have a fitted effect of over 20% in size; further: potency means the concentration at half of the fitted maximal effect). The procedure, abridged: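 Antagonist mode: compound-treated TSHR-expressing HEK293 cells were stimulated with 1.5 ng/mL TSH (final) in presence of Ro20-1724 for 30 min at RT. HTRF cAMP detection after 1 h; each compound tested at 15 concentrations, triplicate.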

A short description of test [16]: qHTS assay to identify small molecule agonists of the estrogen receptor alpha (ER-alpha) signaling pathway in the presence of an antagonist - cell viability counter screen (AID 1259386). Further: nearly all actives have a fitted effect of over 30% in size. Further: potency means the concentration at half of the fitted maximal effect. The gist of the method: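 VM7Luc4E2 cells (endogenous full-length ER-alpha, 4×ERE-luciferase) were held 5 days in phenol red-free medium with 10% charcoal-stripped FBS, plated, then given 10.0nM ICI-182,780 and compounds at 15 concentrations for 22hr at 37C; viability read by CellTiter-Fluor fluorescence.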

A short description of test [17]: qHTS assay to identify small molecule antagonists of the sonic hedgehog signaling (Shh) pathway (AID 1259369; calls by dose curve; further: nearly all actives have a fitted effect of over 45% in size; further: potency means the concentration at half of the fitted maximal effect). The procedure, abridged:
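NIH/3T3-derived 3T3Gli1-Luc cells with stably integrated Gli1-Luc reporter were preincubated 4hr at 37 C, then given compounds in DMSO plus Shh conditioned medium and incubated 24hr. Firefly luciferase luminescence read after 30min reagent at room temperature.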

The nature of test [18]: qHTS assay to identify small molecule phospholipidosis (PLD) inducers (AID 1259344; active means well fitted curve in the direction sought with a large enough effect; an effect the other way counts as inactive or inconclusive). The procedure, abridged:
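Phospholipidosis is scored by imaging LipidTOX-stained pits in HepG2 cells exposed to compound for 24 h at 37 C; pit counts and integrated intensities per well and per cell serve as outputs.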

Records with an inconclusive call do not appear. Activity calls are given as the source filed them. Unless noted, the call rests on the fitted dose curve; in most records, active means well fitted curve in the direction sought with a large enough effect in the repeat runs; inconclusive means weak or mixed curves; inactive means no such curve, though single readings can be large; an effect the other way counts as inactive or inconclusive.

Chain of Thyrotropin receptor (Homo sapiens) (P16473 whole entry, looked up): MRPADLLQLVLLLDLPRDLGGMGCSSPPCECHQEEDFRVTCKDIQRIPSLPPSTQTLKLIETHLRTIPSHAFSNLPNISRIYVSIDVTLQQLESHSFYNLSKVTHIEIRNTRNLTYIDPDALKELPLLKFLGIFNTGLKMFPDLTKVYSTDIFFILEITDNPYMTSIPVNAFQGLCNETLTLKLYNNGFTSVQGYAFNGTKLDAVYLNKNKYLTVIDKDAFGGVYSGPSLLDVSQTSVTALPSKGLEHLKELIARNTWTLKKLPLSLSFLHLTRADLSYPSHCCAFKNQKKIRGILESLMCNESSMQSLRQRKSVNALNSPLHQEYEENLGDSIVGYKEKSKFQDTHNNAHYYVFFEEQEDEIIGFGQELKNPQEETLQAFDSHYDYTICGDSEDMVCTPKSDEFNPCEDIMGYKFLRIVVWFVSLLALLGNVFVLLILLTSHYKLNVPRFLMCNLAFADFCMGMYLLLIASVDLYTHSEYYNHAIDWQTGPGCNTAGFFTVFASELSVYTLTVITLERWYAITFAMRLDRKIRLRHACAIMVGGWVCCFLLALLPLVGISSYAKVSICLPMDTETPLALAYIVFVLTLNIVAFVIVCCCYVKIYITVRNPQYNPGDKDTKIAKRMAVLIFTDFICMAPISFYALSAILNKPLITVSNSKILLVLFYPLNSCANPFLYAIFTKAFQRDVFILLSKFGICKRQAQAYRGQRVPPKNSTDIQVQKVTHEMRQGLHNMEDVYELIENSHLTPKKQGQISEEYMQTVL
Chain of Estrogen receptor (Homo sapiens) (P03372 whole entry, looked up): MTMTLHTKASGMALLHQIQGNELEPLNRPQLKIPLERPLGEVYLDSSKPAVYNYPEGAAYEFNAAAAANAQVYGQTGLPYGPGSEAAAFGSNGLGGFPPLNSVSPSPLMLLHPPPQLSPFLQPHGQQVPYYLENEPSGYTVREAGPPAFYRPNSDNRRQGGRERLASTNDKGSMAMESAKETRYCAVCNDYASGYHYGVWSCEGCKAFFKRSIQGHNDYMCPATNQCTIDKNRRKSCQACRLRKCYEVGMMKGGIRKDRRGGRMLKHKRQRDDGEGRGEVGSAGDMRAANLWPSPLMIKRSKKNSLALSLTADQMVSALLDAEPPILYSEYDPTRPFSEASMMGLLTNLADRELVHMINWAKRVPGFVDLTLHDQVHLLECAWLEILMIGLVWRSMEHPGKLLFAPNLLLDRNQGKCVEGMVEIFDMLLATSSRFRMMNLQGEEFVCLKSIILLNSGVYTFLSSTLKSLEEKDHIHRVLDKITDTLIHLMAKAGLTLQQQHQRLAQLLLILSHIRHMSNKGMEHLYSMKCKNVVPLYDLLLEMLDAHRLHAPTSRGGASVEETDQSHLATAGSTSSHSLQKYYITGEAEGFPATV
Chain of Estrogen receptor beta (Homo sapiens) (Q92731 whole entry, looked up): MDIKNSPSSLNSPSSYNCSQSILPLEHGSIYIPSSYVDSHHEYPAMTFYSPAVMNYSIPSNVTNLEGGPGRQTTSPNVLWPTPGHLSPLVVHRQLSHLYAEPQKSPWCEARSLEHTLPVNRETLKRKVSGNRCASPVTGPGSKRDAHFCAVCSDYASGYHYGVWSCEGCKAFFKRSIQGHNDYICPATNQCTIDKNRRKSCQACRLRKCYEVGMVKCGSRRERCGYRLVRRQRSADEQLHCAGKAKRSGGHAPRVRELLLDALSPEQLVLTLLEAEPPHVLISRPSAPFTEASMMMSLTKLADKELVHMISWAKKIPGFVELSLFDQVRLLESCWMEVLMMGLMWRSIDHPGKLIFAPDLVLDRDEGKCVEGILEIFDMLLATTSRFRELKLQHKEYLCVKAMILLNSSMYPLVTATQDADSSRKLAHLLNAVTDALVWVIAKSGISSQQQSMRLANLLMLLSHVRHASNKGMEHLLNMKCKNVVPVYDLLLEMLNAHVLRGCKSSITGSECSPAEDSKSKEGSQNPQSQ

`CCCCCOC(=O)CCCC`: the Potency entry in [1], in [2], in [3], in test [4], in test [5] and in test [6] was “inactive” each time. For the same compound, the Potency entry in test [7], in test [8], in [9], in [10], in [11] and in [12] was “inactive” throughout. The Potency result in test [13], in test [15] and in test [16] was “inactive” in each case. In test [14], the outcome was inactive.
Consider `CCCCCCCCCCCCCCCS(=O)(=O)Oc1ccccc1`, for which the Potency entry in test [1], in [2], in test [3], in test [4], in test [5] and in test [6] was “inactive” each time. For the same compound, the Potency entry in test [7], in test [17], in test [8], in [9], in [10] and in [11] was “inactive” each time. For the same compound, the Potency entry in test [12], in test [13], in test [15] and in test [16] was “inactive” in each case. The outcome in [14] was inactive.
`O=C(N/N=C/c1ccccc1O)c1ccncc1`: the Potency entry in [1], in test [18], in test [4], in test [6], in test [7] and in test [8] was “inactive” in each case. The Potency entry in [10], in test [12], in [13] and in test [15] was “inactive” in each case. Also, the Potency in test [2] was 9.44 µM (active); in test [3], 23.7 µM (active); in test [17] it was 0.473 µM (active); in [9], 2.11 µM (active). Also, in [14], the result was inactive.
Turning to `COCCCC/C(=N\OCCN)c1ccc(C(F)(F)F)cc1`, the Potency entry in test [1], in test [2], in [3], in test [4], in test [5] and in [6] was “inactive” in each case. The Potency entry in test [7], in [8], in [13] and in [16] was “inactive” each time. Also, the Potency in test [9] is 29.8 µM (active); in test [11] it was 13.3 µM (active); in [15], 29.8 µM (active). Further, in test [14], the result was inactive.
Turning to `CSc1ccc(C(=O)c2[nH]c(=O)[nH]c2C)cc1`, the Potency result in test [1], in [2], in [18], in test [3], in test [4] and in test [5] was “inactive” each time. For the same compound, the Potency entry in test [6], in test [7], in [17], in test [10], in test [13] and in test [15] was “inactive” throughout. In addition, the Potency result in [16] was “inactive”. In test [14], the call was inactive.
Consider `CCCCCCCC[N+](CCCCCCCC)(CCCCCCCC)CCCCCCCC`, for which the Potency is 9.67 µM (active) in test [1]; 2.16 µM (active) in test [2]; 61 µM (active) in [4]; 17.2 µM (active) in [5]; 27.3 µM (active) in test [6]; 0.768 µM (active) in test [17]. In addition, the Potency in [10] was 17.2 µM (active); in test [11], 30.6 µM (active); in test [12], 21.6 µM (active); in test [15], 61 µM (active); in test [16], 12.2 µM (active). Besides, the Potency entry in [3], in [7] and in test [13] was “inactive” throughout. Also, in [14], the call was inactive.
On to `Cc1cc(C2CCCCC2)n(O)c(=O)c1`, for which the Potency entry in [1], in [18], in test [3], in test [4], in [11] and in [12] was “inactive” throughout. In addition, the Potency result in test [13] and in [15] was “inactive” each time. In addition, the Potency in test [2] was 6.68 µM (active); in [6] it was 15 µM (active); in [17], 1.19 µM (active). In addition, in test [14], the call was inactive.
